Hits are enriched below; roughly 3.5% of the tested compounds scored in any of these assays.
BoNT-A LC inh2: blocks Botulinum neurotoxin A light chain protease | multiplex microsphere protease substrate cleavage, flow cytometry | AID 588499 | actives 0.17% (n = 360,000) | inhibition, % at 10 µM
Anthrax LF prot: anthrax lethal factor protease inhibition; AID 588501; P15917; inhibition, % at 10 µM; actives 0.12% (n = 360,000); multiplex microsphere protease cleavage assay, LF
BoNT F protease: BoNT F light chain protease inhibition; Multiplex microsphere protease cleavage assay, flow cytometry; inhibition, % at 10 µM; actives 0.22% (n = 360,000); AID 588497; in the data active means inhibition above about 35%, passing the limit was not always enough; inconclusive means no clear call, values can overlap the other calls
Autofluor counter: flagged as autofluorescent in microsphere protease counterscreen; compound autofluorescence counterscreen, microsphere flow cytometry; active compounds read high; fluorescence intensity (no concentration beside the values); actives 3.1% (n = 360,000); in the data active means fluorescence intensity above about 16000; inconclusive means no clear call, values can overlap the other calls
A number is an active result; i = inactive; ? = inconclusive. Unless noted, no stated cut-off is given here; in the data, active means inhibition above about 30%; inconclusive means no clear call, values can overlap the other calls; inactive means below that.

SMILES	BoNT-A LC inh2	Anthrax LF prot	BoNT F protease	Autofluor counter
Cn1cccc1C(=O)NCc1ccccn1	i	i	?	?
O=C(Nc1ccc(S(=O)(=O)NCc2ccco2)cc1)c1cccc(F)c1	i	i	i	i
Cc1cc(Cl)ccc1NC(=O)Nc1c(C)n(-c2ccccc2)c(=O)n1C	i	i	i	22798
Cc1cc(Cl)c(OCCN2C(=O)NC(C)(C)C2=O)c(Br)c1	i	i	i	20599
CCCC1Cc2c(sc(N)c2C#N)CO1 (stereo not drawn)	i	i	i	i
O=C(c1cccc(F)c1)N1CCN(c2cc(N3CCCCC3)c(F)cc2[N+](=O)[O-])CC1	i	i	i	20200
CSCCC(NC(=O)C1CCC(C)CC1)C(=O)O (stereo not drawn)	?	i	i	23567
CCCCN(CCCNC(=O)c1c(C)cc(=O)oc1C)c1ccccc1	i	i	i	22469
O=C(c1ccc(CS(=O)(=O)c2cccc(C(F)(F)F)c2)o1)N1CCN(c2ccccn2)CC1	?	i	i	23435
CCOC(=O)CSc1nnc(CNC(=O)c2ccc(S(=O)(=O)N3CCCCC3)cc2)n1C	i	i	i	20926
CC1(C)CC(=O)c2sc(NS(=O)(=O)Cc3ccccc3)nc2C1	?	i	i	22981
CN(C)C(=O)CSc1nnc(CCNC(=O)OC(C)(C)C)o1	i	i	i	22750
CCOc1ccc(NC(=O)CCNC(=O)C2CCN(S(=O)(=O)c3ccccc3)CC2)cc1	i	i	i	i
CC1CCCCN1CCNS(=O)(=O)c1ccc2c(c1)oc(=O)n2C (stereo not drawn)	?	i	i	22199
CCN(CC)c1ccc(/C=N/NC(=O)c2ccc([N+](=O)[O-])cc2)cc1	i	i	i	i
Fc1cccc(/C=N/Nc2nncc3ccccc23)c1	i	i	i	i
O=C(c1ccccc1)c1nn(-c2ccccc2)c2nnc(Cc3ccccc3)c(=O)n12	i	i	i	17139
CCOC(=O)C1C(=O)CC(C)(O)C(C(=O)OCC)C1c1cc(Br)ccc1OC (stereo not drawn)	i	i	i	?
COC(=O)c1ccccc1NC(=O)CSc1nccn1C	i	i	i	i
O=C(Nc1ccc(N2CCOCC2)cc1)c1cccc(S(=O)(=O)N2CCCCCC2)c1	i	i	i	i
Clc1nnc(NC2CCCCC2)c(Cl)c1Cl	i	i	i	i
Cc1ccc(C)n1-c1nccc(-c2cccs2)n1	i	i	i	21459
Cc1cc(N2CCC(C)CC2)c(F)cc1[N+](=O)[O-]	i	i	i	24078
COC(=O)c1ccc(Cn2nnc3c(=O)[nH]c(C4CCCN(S(=O)(=O)c5cccc(Cl)c5)C4)nc32)cc1 (stereo not drawn)	i	i	i	i
CCOc1ccc(S(=O)(=O)/N=C(/Nc2ccc(C)c(S(=O)(=O)N3CCOCC3)c2)c2ccccc2)cc1	i	i	i	i
SMILES	BoNT-A LC inh2	Anthrax LF prot	BoNT F protease	Autofluor counter
CCN(C(=O)COC(=O)CCCc1c[nH]c2ccccc12)c1c(N)n(Cc2ccccc2)c(=O)[nH]c1=O	i	i	i	i
CCCC(=O)N1CCC1(C)C(=O)NS(=O)(=O)c1cc(C)ccc1F (stereo not drawn)	i	i	i	i
O=C(CSc1ncn[nH]1)Nc1c(F)cc(F)cc1Br	?	i	i	23998
O=C(C1CCN(c2ccc(N3CCOCC3)nn2)CC1)N1CCN(c2ccc(F)cc2)CC1	i	i	i	22313
CC(C)(C)OC(=O)NCCCCCc1nnc(SCc2c(F)cccc2Cl)o1	i	?	58.7	i
COC(=O)Nc1ccc2c(c1)N(C(=O)CCN1CCN3CCCC3C1)c1ccccc1S2 (stereo not drawn)	?	i	i	23102
CC(C)(C)c1ccc(C(=O)c2c[nH]c(C(=O)NCCCn3ccnc3)c2)cc1	?	i	i	24832
C=CCN1C(=O)C2(OCCCO2)c2cc(C)ccc21	i	i	?	i
CC(C)CC(=O)NC1(C(F)(F)F)C(=O)N(Cc2ccccc2)C2=C1C(=O)CC(C)(C)C2 (stereo not drawn)	i	i	i	21893
Cc1nn(-c2ccccc2)c(C)c1/C=N/NC(=O)c1cc(-c2cccs2)[nH]n1	i	i	i	i
COCc1nnc(NC(=O)c2ccc(NC(=O)C(C)C)cc2)s1	i	i	i	23228
Cn1ncc([N+](=O)[O-])c1C(=O)Nc1ccn(Cc2ccccc2F)n1	i	i	i	24402
C=CCn1c(SCC(=O)Nc2ccc3c(c2)OCCO3)nnc1-c1ccco1	i	i	i	16334
CCN1CCN(C(=O)CCc2nnc(CCc3ccc(OC)cc3)o2)[C@@H](C)C1=O	i	i	i	i
O=C(NCc1ccc2c(c1)OCO2)c1nn(-c2ccccc2)c(=O)c2ccccc12	?	i	i	21677
O=C(CSc1nnc(NC(=O)c2ccccc2)s1)NC1CCCC1	i	i	i	i
CC(C)On1c(SC(C)C)nc2ccccc2c1=O	i	i	i	22943
O=C(CC(Nc1ccccc1)C(=O)O)c1ccccc1 (stereo not drawn)	i	i	42.0	i
Cc1ccccc1OCC1CNC(=O)O1 (stereo not drawn)	i	i	i	i
O=C(COc1ccccc1)N=C1SC2CS(=O)(=O)CC2N1c1ccccc1F (stereo not drawn)	i	i	i	i
CC(OC(=O)C1CCN(S(=O)(=O)c2ccc3c(c2)OCCO3)CC1)C(=O)NC1(C#N)CCCCC1 (stereo not drawn)	i	i	i	i
Cc1cc(C)c2nc(SCc3ccc([N+](=O)[O-])cc3)nc(C)c2c1	?	i	i	20592
Cc1cccc(NC(=O)c2cnc3n(c2=O)CCS3)c1	?	i	i	20823
O=C(NCC1CCCO1)c1cccs1 (stereo not drawn)	?	i	i	17278
CCOC(=O)c1c(C)[nH]c(C(=O)OCC(=O)c2ccccc2)c1C	i	i	i	i
SMILES	BoNT-A LC inh2	Anthrax LF prot	BoNT F protease	Autofluor counter
O=c1ccc2c(-c3ccccc3)c3ccc(O)cc3oc-2c1	i	55.8	87.8	i
CCCCCCn1c(CN2CCN(Cc3ccccc3)CC2)nc2c1c(=O)n(C)c(=O)n2C	i	i	i	20131
Cc1ccc(S(=O)(=O)N2CCN(C(=O)c3ccc4ccccc4n3)CC2)c(C)c1	i	i	i	i
CC(=O)c1c(N2CCC(C(N)=O)CC2)nc(=S)n(-c2ccccc2)c1C	i	i	i	22860
COc1ccccc1CC(=O)NNC(=O)c1ccc(C(C)(C)C)cc1	i	i	i	i
O=C(COc1ccccc1)N[C@@H]1c2ccccc2CC[C@H]1OCc1ccccc1	i	i	i	i
CC(C)(C)NC(=O)c1ccc2c(c1)N(CC(=O)N1CCCCC1)C(=O)C(C)(C)O2	i	i	i	i
CCOC(=O)c1oc2ccccc2c1CSc1nnnn1-c1ccc(OC)cc1	?	i	i	21747
CCCCNS(=O)(=O)c1ccc(OC)c2ncccc12	?	i	i	19492
